Assays:
Conditions in all cases: concentration: 1 μM,replicates: in singlicate; n = 1
HASPIN = tested on: T1, HASPIN
T1 construct: gene GSG2

HCK = tested on: HCK
HIPK1 = tested on: HIPK1
HIPK2 = tested on: HIPK2
HIPK3 = tested on: HIPK3
HIPK4 = tested on: HIPK4
HPK1 = tested on: HPK1
HUNK = tested on: HUNK
ICK = tested on: ICK
IGF1R = tested on: IGF1R
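Note: KINOMEscan kinase panel screen.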

SMILES | %Inh (HASPIN) | %Inh (HCK) | %Inh (HIPK1) | %Inh (HIPK2) | %Inh (HIPK3) | %Inh (HIPK4) | %Inh (HPK1) | %Inh (HUNK) | %Inh (ICK) | %Inh (IGF1R)
Cc1n[nH]c2cc(Nc3ccnc(Nc4cccc(CN5CCOCC5)c4)n3)ccc12 [GW682569] | 20% | 25% | 0% | 0% | 26% | 3% | 24% | 0% | 0% | 0%
COc1cccc(C2=C(Nc3cccc(Cl)c3)C(=O)NC2=O)c1 [SB-341556] | 0% | 0% | 19% | 0% | 33% | 0% | 47% | 0% | 33% | 7%
CCCC(=O)Nc1n[nH]c2ncccc12 [SB-601436] | 29% | 0% | 20% | 0% | 0% | 0% | 6% | 28% | 7% | 0%
FC(F)(F)c1cc(Br)cc(Nc2nccc(-c3cnn4ncccc34)n2)c1 [GW810578] | 0% | 12% | 99.1% | 99.4% | 97.9% | 76% | 13% | 0% | 97.8% | 0%
COc1cc2c(Nc3ccc(NC(=O)c4ccccc4)cc3)ncnc2cc1OCCCN1CCOCC1 [GSK301329] | 0% | 0% | 15% | 0% | 3% | 79% | 15% | 0% | 2% | 15%
Cn1ccc2ncnc(Oc3ccc(NC(=O)Nc4cc(C(C)(C)C)on4)c(Cl)c3)c21 | 5% | 66% | 36% | 34% | 0% | 28% | 30% | 2% | 15% | 15%
COC(=O)c1cccc(NC(=O)NC2CCN(c3ccnc(NCc4ccc(F)cc4)n3)CC2)c1 [GSK1379860] | 17% | 35% | 0% | 47% | 10% | 0% | 24% | 0% | 0% | 0%
CCNCC(Cc1ccccc1)NC(=O)c1cc(Br)c(-c2ccnc3[nH]ccc23)s1.Cl.Cl (stereo not drawn) [GSK1383280] | 88% | 0% | 46% | 18% | 48% | 92.5% | 51% | 0% | 18% | 23%
CS(=O)(=O)Nc1ccc(-c2ccnc3[nH]ccc23)cc1 [GSK993273] | 78% | 0% | 56% | 8% | 73% | 34% | 38% | 0% | 6% | 2%
Cl.c1ccc(Oc2ccc(Nc3ccnc4cc(-c5ccc(CN6CCNCC6)o5)ccc34)cc2)nc1 [GW567142] | 0% | 84% | 0% | 0% | 7% | 10% | 0% | 1% | 0% | 0%
O=C(Nc1cccc(C(F)(F)F)c1)c1cccc(Oc2ccc3nccn3n2)c1 | 0% | 52% | 0% | 8% | 20% | 65% | 0% | 0% | 31% | 20%
O=C(NOCC1CC1)c1cc(Br)c(F)c(F)c1Nc1ccc(I)cc1Cl | 0% | 8% | 20% | 0% | 0% | 0% | 14% | 8% | 0% | 0%
O=c1[nH]cc(-c2ccc(O)cc2)c2sc(-c3ccncc3)cc12 [GSK1033723] | 88% | 0% | 67% | 72% | 90.1% | 22% | 44% | 0% | 0% | 0%
O=C(Nc1ccc(Oc2ccc3nc(NC(=O)C4CC4)cn3n2)c(F)c1)c1cccn(-c2ccccc2)c1=O | 0% | 71% | 40% | 0% | 0% | 20% | 11% | 6% | 0% | 0%
Cc1cccc2c(-c3ccncc3)c(-c3ccc(F)cc3)nn12.Cl [GW461487] | 2% | 0% | 0% | 0% | 19% | 0% | 28% | 5% | 0% | 0%

— article PMC5540273 (PLoS ONE, 2017)
